# Values joined by “and” are separate entries in the source; they are usually repeats but may differ in a detail not shown here. Identical values can stand only once. Inconclusive results are not listed. Entries that show only a call come without a potency. More than one record can exist for a structure, and the calls need not agree. Active and inactive are the calls of the source. The call rests on the fitted dose curve; in most records, active means well fitted curve in the direction sought with a large enough effect in the repeat runs; inconclusive means weak or mixed curves; inactive means no such curve, though single readings can be large; an effect the other way counts as inactive or inconclusive.
# Columns and labels:
# [1] = A CellTox Green Cytotoxicity Assay to monitor cytotoxicity in HEK293 cells - 40 hour (AID 1224871); further: nearly all actives have a fitted effect of over 45% in size; further: potency means the concentration at half of the fitted maximal effect
# Method in brief: (§1)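 Fluorescence intensity, read at 0, 8, 16, 24, 32 and 40 h of compound treatment, reflected dye binding to DNA of dead HEK293 cells; compounds (23 nL, DMSO) were added 5 h after plating cells with reagent.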
# [2] = qHTS RealTime-Glo MT Cell Viability Assay in HEK293 cells - 16 hour (AID 1224872); further: nearly all actives have a fitted effect of over 50% in size; further: potency means the concentration at half of the fitted maximal effect
# Method in brief: (§2)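 Cells + reagent dispensed (600 cells/well, HEK293) → 5 h at 37 C/5% CO2 → 23 nL compound in DMSO pinned → 40 h at 37 C → luminescence read at 0, 8, 16, 24, 32, 40 h.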
# [3] = qHTS RealTime-Glo MT Cell Viability Assay in HepG2 cells - 8 hour (AID 1224873); further: nearly all actives have a fitted effect of over 55% in size; further: potency means the concentration at half of the fitted maximal effect
# Method in brief: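 Real-time viability: cells seeded at 600 per well together with NanoLuc and cell-permeant prosubstrate, compounds added after 5 h incubation. Luminescence tracked at 0, 8, 16, 24, 32 and 40 h of exposure.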
# [4] = qHTS RealTime-Glo MT Cell Viability Assay in HEK293 cells - 40 hour (AID 1224874); conditions: RealTime-Glo luminescence; max response: stronger effect = lower value; further: nearly all actives have a fitted effect of over 50% in size; further: potency means the concentration at half of the fitted maximal effect
# Method in brief: (§3)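 Viable HEK293 cells reduce a cell-permeant prosubstrate; the product diffuses out and is consumed by NanoLuc in the medium to give light. Compounds went in after a 5 h incubation and plates were read over the treatment course.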
# [5] = A CellTox Green Cytotoxicity Assay to monitor cytotoxicity in HEK293 cells - 24 hour (AID 1224875); further: series mostly up to about 77 µM; nearly all actives have a fitted effect of over 45% in size
# Method in brief: as §1
# [6] = A CellTox Green Cytotoxicity Assay to monitor cytotoxicity in HepG2 cells - 16 hour (AID 1224876); further: nearly all actives have a fitted effect of over 45% in size; further: potency means the concentration at half of the fitted maximal effect
# Method in brief: (§4)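 Using 1536-well format, dye-containing HepG2 suspension was seeded, allowed 5 h at 37 C/5% CO2, dosed by pintool with compounds, positive and negative controls, and imaged for fluorescence across 40 h.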
# [7] = qHTS RealTime-Glo MT Cell Viability Assay in HepG2 cells - 32 hour (AID 1224877); further: nearly all actives have a fitted effect of over 55% in size; further: potency means the concentration at half of the fitted maximal effect
# Method in brief: (§5)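 Real-time, nonlytic viability: 600 HepG2 cells/well mixed with NanoLuc enzyme plus prosubstrate; 5 h settle, compound (DMSO) added by pintool; luminescence monitored over 40 h at 37 C.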
# [8] = A CellTox Green Cytotoxicity Assay to monitor cytotoxicity in HepG2 cells - 24 hour (AID 1224878); further: nearly all actives have a fitted effect of over 45% in size; further: potency means the concentration at half of the fitted maximal effect
# Method in brief: as §4
# [9] = A CellTox Green Cytotoxicity Assay to monitor cytotoxicity in HepG2 cells - 40 hour (AID 1224879); further: nearly all actives have a fitted effect of over 40% in size; further: potency means the concentration at half of the fitted maximal effect
# Method in brief: as §4
# [10] = qHTS RealTime-Glo MT Cell Viability Assay in HEK293 cells - 0 hour (AID 1224880)
# Method in brief: as §3
# [11] = A CellTox Green Cytotoxicity Assay to monitor cytotoxicity in HEK293 cells - 32 hour (AID 1224881); further: nearly all actives have a fitted effect of over 40% in size; further: potency means the concentration at half of the fitted maximal effect
# Method in brief: as §1
# [12] = A CellTox Green Cytotoxicity Assay to monitor cytotoxicity in HepG2 cells - 0 hour (AID 1224882); further: nearly all actives have a fitted effect of over 35% in size; further: potency means the concentration at half of the fitted maximal effect
# Method in brief: as §4
# [13] = A CellTox Green Cytotoxicity Assay to monitor cytotoxicity in HepG2 cells - 32 hour (AID 1224883); further: nearly all actives have a fitted effect of over 50% in size; further: potency means the concentration at half of the fitted maximal effect
# Method in brief: as §4
# [14] = A CellTox Green Cytotoxicity Assay to monitor cytotoxicity in HEK293 cells - 8 hour (AID 1224884); further: nearly all actives have a fitted effect of over 35% in size; further: potency means the concentration at half of the fitted maximal effect
# Method in brief: as §1
# [15] = qHTS RealTime-Glo MT Cell Viability Assay in HepG2 cells - 16 hour (AID 1224885); further: nearly all actives have a fitted effect of over 50% in size; further: potency means the concentration at half of the fitted maximal effect
# Method in brief: as §5
# [16] = qHTS RealTime-Glo MT Cell Viability Assay in HEK293 cells - 8 hour (AID 1224887); further: nearly all actives have a fitted effect of over 50% in size; further: potency means the concentration at half of the fitted maximal effect
# Method in brief: as §3
# [17] = A CellTox Green Cytotoxicity Assay to monitor cytotoxicity in HEK293 cells - 16 hour (AID 1224888); further: nearly all actives have a fitted effect of over 35% in size
# Method in brief: as §1
# [18] = qHTS RealTime-Glo MT Cell Viability Assay in HepG2 cells - 0 hour (AID 1224889); further: nearly all actives have a fitted effect of over 50% in size
# Method in brief: as §5
# [19] = A CellTox Green Cytotoxicity Assay to monitor cytotoxicity in HepG2 cells - 8 hour (AID 1224890); further: nearly all actives have a fitted effect of over 45% in size; further: potency means the concentration at half of the fitted maximal effect
# Method in brief: as §4
# [20] = qHTS RealTime-Glo MT Cell Viability Assay in HEK293 cells - 24 hour (AID 1224886); further: nearly all actives have a fitted effect of over 50% in size; further: potency means the concentration at half of the fitted maximal effect
# Method in brief: as §2
compound,measurement,setting,value
O=C(O)c1nc(Cl)ccc1Cl,Potency,[1],inactive
same,Potency,[2],inactive
same,Potency,[3],inactive
same,max response,[4],3.62% (inactive) and 10.3% (inactive) and 7.66% (inactive)
same,Potency,[5],inactive
same,Potency,[6],inactive
same,Potency,[7],inactive
same,Potency,[8],inactive
same,Potency,[9],inactive
same,outcome,[10],inactive
same,Potency,[11],inactive
same,Potency,[12],inactive
same,Potency,[13],inactive
same,Potency,[14],inactive
same,Potency,[15],inactive
same,Potency,[16],inactive
same,Potency,[17],inactive
same,Potency,[18],inactive
same,Potency,[19],inactive
CCCCCCCCCCCCCCCCn1cc[n+](C)c1,Potency,[1],inactive and 19.7 µM (active) and 24.6 µM (active)
same,Potency,[2],inactive and 24.8 µM (active) and 24.6 µM (active)
same,Potency,[4],7.93 µM (active) and 4.4 µM (active) and 2.76 µM (active)
same,max response,[4],12.2% (inactive)
same,Potency,[7],inactive and 49.4 µM (active) and 34.8 µM (active)
same,Potency,[8],inactive and 44 µM (active) and 24.6 µM (active)
same,outcome,[10],inactive
same,Potency,[11],inactive and 19.7 µM (active) and 24.6 µM (active)
same,Potency,[12],inactive
same,Potency,[14],inactive and 49.4 µM (active)
same,Potency,[15],inactive and 49.4 µM (active) and 49.1 µM (active)
same,Potency,[16],inactive and 55.4 µM (active) and 55.1 µM (active)
same,Potency,[18],inactive
same,Potency,[19],inactive and 55.4 µM (active) and 55.1 µM (active)
N#CS,Potency,[1],inactive
same,Potency,[2],inactive
same,Potency,[3],inactive
same,max response,[4],6.52% (inactive) [middle of 4 runs]
same,Potency,[5],inactive
same,Potency,[6],inactive
same,Potency,[7],inactive
same,Potency,[8],inactive
same,Potency,[9],inactive
same,outcome,[10],inactive
same,Potency,[11],inactive
same,Potency,[12],inactive
same,Potency,[13],inactive
same,Potency,[14],inactive
same,Potency,[15],inactive
same,Potency,[16],inactive
same,Potency,[17],inactive
same,Potency,[18],inactive
same,Potency,[19],inactive
CCC(=O)C(CC(C)N(C)C)(c1ccccc1)c1ccccc1 (configuration not stated),Potency,[1],inactive
same,Potency,[2],inactive
same,Potency,[3],inactive
same,Potency,[4],24.4 µM (active)
same,Potency,[5],inactive
same,Potency,[7],inactive
same,Potency,[8],39.1 µM (active) and inactive
same,Potency,[9],43.8 µM (active) and 48.6 µM (active)
same,outcome,[10],inactive
same,Potency,[11],inactive
same,Potency,[12],inactive
same,Potency,[13],43.8 µM (active) and 48.6 µM (active) and inactive
same,Potency,[14],inactive
same,Potency,[15],inactive
same,Potency,[16],inactive
same,Potency,[17],inactive
same,Potency,[18],inactive
same,Potency,[19],inactive
CCCCn1cc[n+](C)c1C,Potency,[1],inactive
same,Potency,[2],inactive
same,Potency,[3],inactive
same,max response,[4],-1.35% (inactive) [middle of 6 runs]
same,Potency,[5],inactive
same,Potency,[6],inactive
same,Potency,[7],inactive and 44.2 µM (active)
same,Potency,[8],inactive
same,Potency,[9],inactive
same,outcome,[10],inactive
same,Potency,[11],inactive
same,Potency,[12],inactive
same,Potency,[13],inactive
same,Potency,[14],inactive
same,Potency,[15],inactive
same,Potency,[20],inactive
same,Potency,[16],inactive
same,Potency,[17],inactive
same,Potency,[18],inactive
same,Potency,[19],inactive
CCCC[n+]1ccc(C)cc1,Potency,[1],inactive and 21.8 µM (active)
same,Potency,[2],34.5 µM (active) and inactive
same,Potency,[3],inactive
same,Potency,[7],inactive
same,Potency,[8],inactive and 48.7 µM (active)
same,Potency,[9],inactive and 48.7 µM (active)
same,outcome,[10],inactive
same,Potency,[11],inactive and 21.8 µM (active)
same,Potency,[12],inactive
same,Potency,[13],inactive and 48.7 µM (active)
same,Potency,[14],inactive and 21.8 µM (active)
same,Potency,[15],inactive
same,Potency,[16],30.7 µM (active) and inactive
same,Potency,[18],inactive
same,Potency,[19],inactive
Cc1cc(Cl)ccc1N,Potency,[1],inactive and 38.9 µM (active)
same,Potency,[2],inactive
same,Potency,[3],inactive
same,max response,[4],9.86% (inactive) and 3.76% (inactive) and 5.35% (inactive)
same,Potency,[7],inactive
same,Potency,[8],inactive and 38.9 µM (active)
same,Potency,[9],inactive and 38.9 µM (active)
same,outcome,[10],inactive
same,Potency,[11],inactive and 38.9 µM (active)
same,Potency,[12],inactive and 38.9 µM (active)
same,Potency,[13],inactive and 38.9 µM (active)
same,Potency,[14],inactive and 34.7 µM (active)
same,Potency,[15],inactive
same,Potency,[16],inactive
same,Potency,[18],inactive
same,Potency,[19],inactive and 43.6 µM (active)
CCCCCCCCCCCCCC[P+](CCCCCC)(CCCCCC)CCCCCC,Potency,[1],13.9 µM (active) and 19.7 µM (active)
same,Potency,[2],7.8 µM (active) and 8.78 µM (active)
same,Potency,[3],17.5 µM (active) and 19.7 µM (active) and inactive
same,Potency,[4],2.47 µM (active) and 1.75 µM (active) and 1.23 µM (active)
same,Potency,[6],12.4 µM (active) and 22.1 µM (active) and inactive
same,Potency,[7],11 µM (active) and 19.7 µM (active) and inactive
same,Potency,[8],11 µM (active) and 17.5 µM (active) and inactive
same,Potency,[9],12.4 µM (active) and 17.5 µM (active) and 48.9 µM (active)
same,outcome,[10],inactive
same,Potency,[11],12.4 µM (active) and 19.7 µM (active)
same,Potency,[12],inactive
same,Potency,[13],12.4 µM (active) and 17.5 µM (active)
same,Potency,[14],19.6 µM (active) and 22.1 µM (active) and inactive
same,Potency,[15],13.9 µM (active) and 19.7 µM (active) and inactive
same,Potency,[20],5.52 µM (active) and 6.22 µM (active) and 3.46 µM (active)
same,Potency,[16],12.4 µM (active) and 17.5 µM (active)
same,Potency,[18],inactive
same,Potency,[19],19.6 µM (active) and 22.1 µM (active) and inactive
O=c1nc(O)n(Cl)c(=O)n1Cl,Potency,[1],inactive
same,Potency,[2],inactive
same,max response,[4],3.95% (inactive) and 2.22% (inactive)
same,Potency,[5],inactive
same,Potency,[6],inactive
same,Potency,[7],inactive
same,Potency,[8],inactive
same,Potency,[9],inactive
same,outcome,[10],inactive
same,Potency,[11],inactive
same,Potency,[12],inactive
same,Potency,[13],inactive
same,Potency,[14],inactive
same,Potency,[15],inactive
same,Potency,[20],inactive
same,Potency,[16],inactive
same,Potency,[17],inactive
same,Potency,[18],inactive
same,Potency,[19],inactive
CCCC[n+]1cccc(C)c1,Potency,[1],inactive
same,Potency,[2],inactive
same,Potency,[3],inactive
same,max response,[4],7.15% (inactive) [middle of 6 runs]
same,Potency,[5],inactive
same,Potency,[7],inactive and 55.7 µM (active)
same,Potency,[8],inactive
same,Potency,[9],inactive
same,outcome,[10],inactive
same,Potency,[11],inactive
same,Potency,[12],inactive
same,Potency,[13],inactive
same,Potency,[14],inactive
same,Potency,[15],inactive
same,Potency,[20],inactive
same,Potency,[16],inactive
same,Potency,[17],inactive
same,Potency,[18],inactive
same,Potency,[19],inactive

# — PubChem BioAssay (Tox21)
